ALDH1A1 inh: blocks purified human ALDH1A1 activity | P00352 | Purified ALDH1A1, NADH fluorescence, propionaldehyde substrate | Potency, µM (series often up to 75.3 µM), most hits filed as inhibitors | hit rate 7.3% among 220,000
Target sequence (P00352 whole entry, looked up): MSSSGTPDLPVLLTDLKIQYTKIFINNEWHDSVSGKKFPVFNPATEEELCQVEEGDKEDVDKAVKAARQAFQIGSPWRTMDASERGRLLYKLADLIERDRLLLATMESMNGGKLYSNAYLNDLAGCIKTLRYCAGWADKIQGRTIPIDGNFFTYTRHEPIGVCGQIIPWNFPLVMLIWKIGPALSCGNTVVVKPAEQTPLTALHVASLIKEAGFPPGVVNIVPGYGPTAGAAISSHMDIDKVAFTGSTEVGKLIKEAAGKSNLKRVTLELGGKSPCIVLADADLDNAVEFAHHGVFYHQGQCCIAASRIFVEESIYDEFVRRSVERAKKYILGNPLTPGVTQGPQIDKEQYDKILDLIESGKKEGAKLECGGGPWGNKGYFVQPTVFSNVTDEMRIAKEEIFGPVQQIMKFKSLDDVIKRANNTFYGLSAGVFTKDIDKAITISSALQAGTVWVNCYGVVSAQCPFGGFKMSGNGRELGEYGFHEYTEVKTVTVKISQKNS
HPGD block: HPGD (human) dehydrogenase inhibition | P15428 | purified HPGD, NADH fluorescence kinetic, PGE2 substrate | Potency, µM, most hits filed as inhibitors | hit rate 4.3% among 150,000
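20 nM HPGD preincubated 15 min at room temperature with compound in 50 mM Tris-HCl pH 8, 0.01% Tween 20. Started with 1 mM NAD+ and 30 uM prostaglandin E2; NADH fluorescence (360/450 nm) read 5 times over 30-s intervals, last minus first.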
Luc counter: Kinase-Glo luciferase inhibition (counter-screen) | Q27757 | Potency, µM (highest dose often 38.3 µM), usual class: inhibitors | hit rate 0.28% among 200,000 | Kinase-Glo luciferase, ATP luminescence, 8 min; active means well fitted inhibition curve with a large enough effect; inconclusive means small, poorly fitted or top-dose-only effect; further: nearly all actives have a fitted effect of over 60% in size
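Light output from Kinase-Glo luciferase with luciferin and 10 uM ATP in 50 mM imidazole pH 7.2, KCl, MgCl2, Tween 20, BSA; compound pin-delivered, 8-min ambient incubation, then luminescence read.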
LMNA splice mod: modulators of lamin A splicing; HeLa LMNA splicing GFP/RFP minigene ratio, 48 h; Potency, µM (top dose mostly 46.1 µM), actives largely listed as inhibitors; hit rate 0.01% among 200,000; active means well fitted inhibition curve with a large enough effect in the signal ratio, with a control signal flat, not every such curve was filed as active; inconclusive means small, poorly fitted or top-dose-only effect, or effect the other way, or a change in a side signal; the % refers to the signal ratio
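S3 HeLa stable clones carrying a lamin A-EGFP splicing minigene plus DsRed2 were seeded at 600 cells/well in Opti-MEM with 2% FBS, pin-dosed and incubated 48 h at 37°C. Acumen cytometry (488 nm) gave the GFP/RFP total-intensity ratio.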
PNC inhibitor: perinucleolar compartment assembly inhibition. AID 2417. hit rate 3.1% among 140,000. PC3M PTB-GFP, PNC prevalence imaging, 16 h; active compounds read low. activity change (PNC), negative = inhibition, % at 10 µM;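 active means readout at or below -70, meaning at least 70% loss of cells showing the perinucleolar compartment, a nuclear body marking cancer cells; inconclusive means readout between -30 and a set limit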
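Compounds are pinned in duplicate onto adhered PC3M cells stably expressing GFP-tagged PTB and incubated 16 h at 37 C. Cells are then fixed, nuclei stained with Hoechst, and PNC-positive cells counted.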
Numbers stand for hits; - = inactive; ? = inconclusive; . = not tested or not shown; [ ] = remark or other dose. This is a sample that favours compounds with a hit; in the whole collection about 10% have one here. Unless noted, the call rests on the fitted dose curve; in most records, active means well fitted inhibition curve with a large enough effect (not every such curve was filed as active); inconclusive means small, poorly fitted or top-dose-only effect, or another doubt; inactive means no such curve, though single readings can be large or run the other way.

SMILES	ALDH1A1 inh	HPGD block	Luc counter	LMNA splice mod	PNC inhibitor
Cc1nn(Cc2ccccc2Cl)c(C)c1C(=O)Nc1nnc(C2CC2)s1	?	-	-	?	-97
O=c1[nH]nc(SCCS(=O)(=O)c2ccc(F)cc2)n1-c1ccc2c(c1)OCCO2	20µM	.	.	.	.
COc1ccc2cc(CN(Cc3ccco3)Cc3nnnn3C3CCCCC3)c(=O)[nH]c2c1	7.94µM	-	-	?	-
NC1=NC(=O)/C(=C/c2cccs2)S1	-	-	-	-	-
CCOC(=O)c1ccccc1NC(=O)Cn1ncc2c([nH]c3ccccc32)c1=O	.	.	.	-	.
Cn1c(/N=C/c2ccc3c(c2)OCO3)nc2ccccc21	?	-	11µM	-	-
CC1(C)CC(CC(=O)NNc2nc(-c3ccccc3)cs2)C(=O)O1 (stereo not drawn)	-	-	-	-	-84
COc1ccc(C(=O)N2CCC3(CC2)CCN(c2cccc(-c4ccccc4)c2)CC3)cc1	?	-	-	.	.
CCOc1ccc(Cn2c(O)cc(=O)[nH]c2=O)cc1	18µM	-	-	-	-
COc1ccc2cc(CN(CCc3ccccc3)Cc3nnnn3CC3CCCO3)c(=O)[nH]c2c1 (stereo not drawn)	0.28µM	-	-	-	-
CCOC(=O)N1CCC(NC(=O)CCCN2C(=O)CSc3ncccc32)CC1	-	-	-	?	?
CCN(CC)CCCC(C)n1c(-c2ccccc2)nc2c(NC3CCCCC3)nc(C)nc21 (stereo not drawn)	?	?	-	.	.
N#CC(C#N)=C1C=CC=CN1/C(=C\c1ccco1)C(=O)c1ccc(-c2ccccc2)cc1	-	-	-	?	-
CC(C)CC(=O)NC(=S)Nc1cccc(NC(=O)c2ccccc2)c1	25µM	-	-	-	?
COc1ccc(-c2cn3c(n2)sc2cc(C(=O)NCc4cccs4)ccc23)cc1	.	.	.	-	.
CCOc1ccc(CC(=O)NCCc2csc(-c3ccc(C(F)(F)F)cc3)n2)cc1	.	.	.	-	.
Cc1ccc(C(=O)Nc2ccc(Cl)cn2)cc1	-	-	-	-	-
COc1ccc(CNC(=O)Cn2c(=O)oc3cc(S(=O)(=O)NCc4ccccc4)ccc32)cc1	.	.	.	-	.
COc1ccc(C2C(C#N)=C(N)OC3=C2C(=O)CC(C)(C)C3)cc1 (stereo not drawn)	4.5µM	.	-	-	.
O=C(NCCSCc1ccco1)Nc1ccc(Cl)cc1	?	-	-	-	-
Cc1noc(C)c1COC(=O)c1ccc2c(c1)S(=O)(=O)c1ccccc1C2=O	12.6µM	28.2µM	-	-	?
O=C(O)c1nnsc1COCc1ccccc1	-[13.5 µM]	-	-[7.66 µM]	.	.
CC1=C(C(=O)Nc2ccccc2C)C2(CCCCC2)C(C(N)=O)C(=S)N1 (stereo not drawn)	-	-	-	-	-85.4
N/C(=N\O)c1cn([C@@H]2O[C@@H](CO)[C@H](O)[C@@H]2O)c2ncnc(NO)c12	-[13.5 µM]	-	-[7.66 µM]	.	.
CC(=O)N1CCC2(CC1)CN(c1ccccn1)C2	?	?	-	.	.
SMILES	ALDH1A1 inh	HPGD block	Luc counter	LMNA splice mod	PNC inhibitor
S=c1[nH]nc(-c2ccc3ncccc3c2)n1-c1ccc2c(c1)OCCO2	-	.	-	.	.
COc1ccc(C(=O)CCN(C)C)c2ccccc12	0.028µM	-	-[7.66 µM]	.	.
O=c1c2ccccc2c(-c2ccc(O)cc2)nn1-c1cccc(C(F)(F)F)c1	-	-	-	-	-85.4
CCCOc1ccc(N2C(=O)CC(SCc3nc4ccccc4[nH]3)C2=O)cc1 (stereo not drawn)	15.8µM	.	-	?	.
COc1cccc(NC(=O)c2ccc(NC(=O)C(C)C)cc2)c1	-	.	.	.	.
O=C(NCC1COc2ccccc2O1)C1CCN(S(=O)(=O)c2cccc3nsnc23)CC1 (stereo not drawn)	-	-	-	-	-85
COC(=O)c1c(Cl)c2n3ccccc3c(C)c(-c3ccccc3)c-2c1C(=O)OC	12.6µM	-	-	-	-
Cc1cccc(S(=O)(=O)Nc2cccc(-c3cn4ccsc4n3)c2)c1	10µM	-	-	?	?
Cc1cc(C)c(S(=O)(=O)NCC(c2ccco2)S(=O)(=O)c2cccs2)c(C)c1 (stereo not drawn)	.	.	.	-	.
CC1(C)Cc2nc3nc(SCC(=O)NCc4ccccc4)n(-c4ccccc4)c(=O)c3cc2CO1	3.5µM	-	-	-	-
COc1ccc(-c2ccccc2C2NC(C(=O)O)CCC2C)cc1 (stereo not drawn)	-[13.5 µM]	.	.	.	.
Cc1ccccc1-c1cncnc1Nc1ccc(F)cc1	?	?	-	-	.
COC(=O)CNC(c1ccccc1)c1cc(Br)ccc1NC(=O)CCN1CCOCC1 (stereo not drawn)	-	?	-	?	-
CCC(C)(C)n1nnnc1CN1CCC(NC(=O)c2ccccc2C)CC1	?	-	-	-	-100
COc1ccc(C(=O)Nc2ccc3[nH]c(-c4cccc(OC)c4)cc(=O)c3c2)cc1	-	-	-	?	-119
Cc1ccc(NC(=O)CCC(=O)NNC(=S)Nc2ccccc2)c(C)c1	8.9µM	.	-	?	.
Cc1cccc(C(=O)N2CCc3cc(CNS(=O)(=O)c4ccc(F)c(Cl)c4)ccc32)c1	.	.	.	-	.
COc1ccccc1N(CC(=O)Nc1cccnc1)S(=O)(=O)c1ccccc1	?	14µM	-	-	-
CC(C)C1Cc2c(C#N)c(N)sc(=S)c2CO1 (stereo not drawn)	?	-	-	-	-
COc1ccc(OC)c(NC(=O)c2cc(-c3cc(Cl)ccc3O)n[nH]2)c1	-	?	-	?	-
O=C(NN1C(=O)/C(=C\c2ccc(O)c([N+](=O)[O-])c2)SC1=S)c1ccccc1Cl	14µM	.	.	.	.
CO[C@H]1COC(=O)CCC[C@H](C)[C@@H](OC)COC(=O)C/C=C\[C@@H]1C	-[13.5 µM]	.	.	.	.
Cc1ccc(OCC(=O)c2cc(C)c(C)cc2C)c([N+](=O)[O-])n1	3.55µM	-	-	-	-
Cc1ccc(CSc2nnc(-c3cccs3)n2C)cc1	-	-	-	-	-100.0
COc1cccc(NC(=O)CN(C)CC(=O)Nc2ccc(C)cc2Cl)c1	11µM	.	-	-	.
SMILES	ALDH1A1 inh	HPGD block	Luc counter	LMNA splice mod	PNC inhibitor
Cc1cc(C)c(Nc2nc3ccccc3n3c(C)nnc23)c(C)c1	.	.	.	-	.
COC(=O)c1ccccc1NC(=O)C1=C(C)C(=O)OC12CCCCCC2	.	.	.	-	.
Cc1ccc(NC(=O)/C=C/c2cccs2)c([N+](=O)[O-])c1	-	-	-	-	-
O=C(/C=C/c1ccc(Cl)cc1Cl)N(Cc1ccc(Cl)cc1)C1CCS(=O)(=O)C1 (stereo not drawn)	-	-	-	?	-
CNC(=O)c1sc(-c2cccnc2)nc1C	-	-	-	-	-
CCCCNC(=S)NCc1ccc2[nH]c(C)cc2c1	-	-	-	?	-115
CN(C)c1ccc(C2N(C(=O)N3CCOCC3)CCN2S(=O)(=O)c2ccccc2)cc1 (stereo not drawn)	1µM	-	-	-	-
CCS(=O)(=O)N1CC(=O)N(c2cc(C)ccc2C)C(C)(C(=O)NC2CCCCC2)C1 (stereo not drawn)	.	.	.	-	.
COC(=O)C(C(=O)OC)[C@@H](NC(=O)OCc1ccccc1)c1ccccc1	-	-	-	.	.
